The nature of assay [1]: qHTS assay to identify small molecule agonists of the estrogen receptor alpha (ER-alpha) signaling pathway in the presence of an antagonist - cell viability counter screen (AID 1259386).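 Note: cells exposed to compounds for 22 h at 37 °C before the viability read; nearly all actives have a fitted effect of over 30% in size.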 Note: potency is the fitted concentration of half-maximal effect. The procedure, abridged: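 Steps: 5-day stripped-FBS culture; seed and incubate 24hr; add ICI-182,780 (10.0nM final); pin 15-point compound titration; incubate 22hr at 37C; add CellTiter-Fluor at 21hr; read fluorescence.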
(In general: qHTS replaces the single test concentration by a dilution series.)

For assay [2], the target named is Progesterone receptor (Homo sapiens) (UniProt P06401). The assay can be described thus: qHTS assay to identify small molecule antagonists of the progesterone receptor (PR) signaling pathway (AID 1346795; active = well fitted inhibition curve with a large enough effect in the signal ratio in the repeat runs, not every such curve was filed as active; the % refers to the signal ratio; note: potency is the fitted concentration of half-maximal effect). The essentials:
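Screening used a GripTite HEK293T line with PR-responsive UAS-beta-lactamase. Cells were challenged with compound in the presence of 1 nM R5020 final for 16 hr at 37C; B/G FRET substrate, 2 hr room temperature, fluorescence.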

Assay [3] in a line: qHTS assay to identify small molecule antagonists of the progesterone receptor (PR) signaling pathway - cell viability counter screen (AID 1346798). Note: nearly all actives have a fitted effect of over 50% in size. Note: potency is the fitted concentration of half-maximal effect. The procedure, abridged:
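Measures cytotoxicity in parallel with the PR antagonist reporter read: HEK293T PR-UAS-bla cells get compound and R5020 for 16 hr, and remaining viable cells are quantified by CellTiter-Glo luminescence.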

Assay [4] can be described thus: qHTS assay to identify small molecule agonists of the progesterone receptor (PR) signaling pathway - cell viability counter screen (AID 1346799; calls by dose curve; note: nearly all actives have a fitted effect of over 45% in size; note: potency is the fitted concentration of half-maximal effect). The procedure, abridged:
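Using the same plates as the PR reporter screen, HEK293T PR-UAS-bla cells received compounds for 16 hr at 37C and were then lysed with CellTiter-Glo; luminescence was read 30 min later at room temperature.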

Assay [5] in a line: qHTS assay to identify small molecule antagonists of the TGF-beta/Smad signaling pathway - cell viability counter screen (AID 1346824). Note: nearly all actives have a fitted effect of over 50% in size. Note: potency is the fitted concentration of half-maximal effect. The procedure, abridged:
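SBE-bla HEK 293T cells, incubated overnight, then compound plus 0.25 ng/mL TGF-beta1 (stock added) for 5 hr at 37 C. Viability was read in the same wells by CellTiter-Glo luminescence after 30 min at room temperature.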

Assay [6] can be described thus: qHTS assay to identify small molecule agonists of the TGF-beta/Smad signaling pathway - cell viability counter screen (AID 1346829). Note: nearly all actives have a fitted effect of over 45% in size. Note: potency is the fitted concentration of half-maximal effect. The essentials:
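CellTiter-Glo luminescence readout; SBE-bla HEK 293T cells, overnight plating, compound 5 hr at 37 C/5% CO2, then bla substrate 2 hr RT, then CellTiter-Glo 30 min RT.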

A short description of assay [7]: qHTS assay to identify small molecule agonists of the TGF-beta/Smad signaling pathway (AID 1346859; active = well fitted activation curve with a large enough effect in the signal ratio in the repeat runs, not every such curve was filed as active; the % refers to the signal ratio; note: potency is the fitted concentration of half-maximal effect; for activation: series mostly up to about 77 µM). The essentials: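 Beta-lactamase reporter activity downstream of Smad binding elements was measured in stably transfected HEK 293T cells; compounds were incubated for 5 hr, substrate for 2 hr at room temperature.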
The target in assay [8] is Thyrotropin-releasing hormone receptor (Homo sapiens) (UniProt P34981). Briefly: qHTS assay to identify small molecule antagonists of the thyrotropin-releasing hormone receptor (TRHR) signaling pathway (AID 1346877; active = well fitted inhibition curve with a large enough effect in the repeat runs, not every such curve was filed as active; note: series mostly up to about 51 µM). The procedure, abridged:
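Human TRHR in HEK293 cells; inhibition of the intracellular calcium rise triggered by 1 nM TRH was followed by fluorescence over 3 min. Compounds were run at 15 concentrations, three replicates each.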

The target is the same in assay [9]. The assay can be described thus: qHTS assay to identify small molecule agonists of the thyrotropin-releasing hormone receptor (TRHR) signaling pathway (AID 1346891; calls by dose curve;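 note: HEK293 cells expressing TRHR with calcium dye readout; series mostly up to about 58 µM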). The essentials:
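Overnight-plated (18 h, 37 °C, 5% CO2) TRHR-Hek293 cells; 2 h calcium dye at 37 °C; compound in DMSO; 3-min kinetic fluorescence read.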

In assay [10] the target is Progesterone receptor (Homo sapiens) (UniProt P06401). Briefly: qHTS assay to identify small molecule agonists of the progesterone receptor (PR) signaling pathway (AID 1346784; calls by dose curve; note: nearly all actives have a fitted effect of over 30% in size; note: potency is the fitted concentration of half-maximal effect). The essentials:
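Seed PR-UAS-bla HEK 293T cells (2% charcoal-stripped FBS), incubate 6 hr at 37C; add compounds in DMSO, 16 hr at 37C; add LiveBLAzer B/G substrate, 2 hr RT; read fluorescence intensity.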

Where “and” joins values, the source holds several entries; their conditions need not be identical. Equal entries are not always repeated. Inconclusive results are not listed. Calls of active or inactive are those of the source. Unless noted, calls come from the whole dose curve; as a rule, active = well fitted curve in the direction sought with a large enough effect in the repeat runs; inconclusive = weak or mixed curves; inactive = no such curve, though single readings can be large; an effect the other way counts as inactive or inconclusive.
% is set by controls: 0 for no effect and ±100 for the full control effect.

Progesterone receptor (Homo sapiens), sequence (P06401 whole entry, looked up): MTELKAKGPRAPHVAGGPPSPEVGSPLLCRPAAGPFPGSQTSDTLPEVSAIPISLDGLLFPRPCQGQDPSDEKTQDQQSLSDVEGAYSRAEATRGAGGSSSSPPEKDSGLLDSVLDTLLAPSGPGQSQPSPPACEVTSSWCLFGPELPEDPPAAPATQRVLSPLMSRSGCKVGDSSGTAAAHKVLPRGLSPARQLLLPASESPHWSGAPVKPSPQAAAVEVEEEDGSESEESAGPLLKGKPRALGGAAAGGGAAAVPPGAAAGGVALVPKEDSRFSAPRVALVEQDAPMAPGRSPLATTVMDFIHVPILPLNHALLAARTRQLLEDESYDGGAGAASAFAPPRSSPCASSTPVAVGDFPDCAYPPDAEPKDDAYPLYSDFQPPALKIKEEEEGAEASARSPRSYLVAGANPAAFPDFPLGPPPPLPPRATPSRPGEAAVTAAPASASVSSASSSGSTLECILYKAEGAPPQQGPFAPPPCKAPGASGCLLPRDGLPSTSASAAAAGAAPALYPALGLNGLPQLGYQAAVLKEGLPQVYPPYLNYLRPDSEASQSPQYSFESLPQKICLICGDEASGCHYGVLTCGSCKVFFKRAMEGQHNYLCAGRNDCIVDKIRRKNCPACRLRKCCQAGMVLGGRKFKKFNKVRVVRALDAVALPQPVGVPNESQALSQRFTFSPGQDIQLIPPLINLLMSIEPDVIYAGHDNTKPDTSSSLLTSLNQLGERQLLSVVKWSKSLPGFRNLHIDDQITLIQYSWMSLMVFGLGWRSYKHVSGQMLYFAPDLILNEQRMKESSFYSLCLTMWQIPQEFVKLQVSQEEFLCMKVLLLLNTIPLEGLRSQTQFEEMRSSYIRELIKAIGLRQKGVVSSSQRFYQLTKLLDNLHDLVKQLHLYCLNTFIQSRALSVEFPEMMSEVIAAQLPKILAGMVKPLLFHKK
Thyrotropin-releasing hormone receptor (Homo sapiens), sequence (P34981 whole entry, looked up): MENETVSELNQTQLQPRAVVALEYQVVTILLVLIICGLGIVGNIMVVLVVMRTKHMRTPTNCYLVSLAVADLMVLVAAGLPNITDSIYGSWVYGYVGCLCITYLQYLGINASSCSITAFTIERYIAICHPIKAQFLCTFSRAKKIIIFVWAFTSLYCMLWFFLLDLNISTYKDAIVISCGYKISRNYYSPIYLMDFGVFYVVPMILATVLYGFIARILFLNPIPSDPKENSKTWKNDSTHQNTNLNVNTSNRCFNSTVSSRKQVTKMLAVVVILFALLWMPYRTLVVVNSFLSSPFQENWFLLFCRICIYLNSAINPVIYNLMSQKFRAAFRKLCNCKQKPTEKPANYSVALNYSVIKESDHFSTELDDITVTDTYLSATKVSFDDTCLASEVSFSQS

Turning to `CCCCCCOC(=O)c1ccc(O)cc1`, the Potency entry in assay [1], in [3], in [4], in assay [5], in assay [6] and in [7] was “inactive” each time. In addition, the Potency entry in [8] and in assay [9] was “inactive” each time. Also, in assay [2], the Potency is 38.6 µM (active) and 21.7 µM (active).
Take `CC(C)(C)c1ccc(C(=O)CCCN2CCC(OC(c3ccccc3)c3ccccc3)CC2)cc1`: the Potency entry in assay [1] and in assay [10] was “inactive” throughout. Also, the figures for the Potency in [5] and in assay [6] were 21.3 µM (active) and 23.9 µM (active), respectively.
On to `OCc1c[nH]c2ccccc12`, for which the Potency result in assay [1], in assay [5], in [8] and in [9] was “inactive” in each case. Besides, the Potency in [2] was 25.8 µM (active).
On to `Cc1c(C)c2c(c(C)c1O)CCC(C)(COc1ccc(CC3SC(=O)NC3=O)cc1)O2` (stereo not drawn), for which the Potency entry in [1], in [10], in [5], in assay [6], in assay [7] and in assay [8] was “inactive” throughout. The Potency result in assay [9] was “inactive”.
With `N#CC1(c2ccc(F)cc2)CCC(=O)CC1`, the Potency result in assay [1], in assay [10], in assay [4], in [6], in assay [7] and in assay [9] was “inactive” in each case.
Consider `O=c1c(-c2ccccc2)c1-c1ccccc1`, for which the Potency result in assay [1], in [10], in [4], in assay [5], in assay [6] and in assay [7] was “inactive” each time. Also, the Potency result in assay [8] and in [9] was “inactive” in each case.
`CCCCCCC[N+](CC)(CC)CCCCc1ccc(Cl)cc1`: the Potency in assay [1] was 26.6 µM (active). Also, the Potency result in assay [10], in assay [6], in [8] and in [9] was “inactive” throughout.
Take `CCCC/C=C/CCCCO`: the Potency result in assay [1], in [2], in [3], in assay [4], in assay [5] and in [6] was “inactive” in each case. Also, the Potency entry in [7], in [8] and in assay [9] was “inactive” each time.
In the case of `COCCCC/C(=N\OCCN)c1ccc(C(F)(F)F)cc1`, the Potency result in [1], in assay [10], in [5], in assay [6] and in [7] was “inactive” throughout.
As for `Cc1cccc(N(C)C(=S)Oc2ccc3c(c2)C2CCC3C2)c1` (stereo not drawn), the Potency entry in [1], in assay [10], in [4], in assay [6], in assay [7] and in assay [9] was “inactive” each time.
On to `CC(C)C(C)(C)C(C)(C)C(C)(C)S`, for which the Potency result in assay [1], in [10], in assay [5], in assay [6], in assay [7] and in assay [8] was “inactive” throughout. The Potency result in [9] is “inactive”.
Turning to `Oc1ccc(Cl)cc1Sc1cc(Cl)ccc1O`, the Potency in assay [1] is 29.8 µM (active); in assay [2], 7.68 µM (active) and 9.44 µM (active); in assay [3], 54.4 µM (active). Moreover, the Potency entry in assay [4], in [6] and in [7] was “inactive” in each case.
For `O=S1(=O)CC(Cl)(Cl)C(Cl)(Cl)C1`, the Potency was 27.3 µM (active) in assay [1], 6.86 µM (active) in [2], 13.7 µM (active) in [3] and 12.2 µM (active) in [4]. The Potency entry in assay [8] and in [9] was “inactive” each time.
As to `Nc1c2ccccc2nc2ccccc12`, the Potency entry in [1], in [5] and in assay [6] was “inactive” each time. In addition, the Potency in [10] is 4.79 µM (active); in assay [7], 23.9 µM (active).
Consider `CCC1OCC(COc2ccc(Oc3ccccc3)cc2)O1` (stereo not drawn), for which the Potency entry in assay [1], in assay [10], in [6], in assay [7], in assay [8] and in [9] was “inactive” throughout.
Regarding `CSc1ccc2c(c1)C(N1CCN(C)CC1)Cc1ccccc1S2` (stereo not drawn), the Potency entry in assay [1], in assay [5], in assay [6], in assay [7] and in assay [9] was “inactive” throughout. Moreover, the values for the Potency in [2], in assay [3] and in [4] were 26.6 µM (active), 26.6 µM (active) and 33.5 µM (active), respectively.
For the compound `Cc1cc(CCN2CCN(c3nsc4ccccc34)CC2)cc2c1NC(=O)CC2(C)C`, the Potency in assay [1] is 48.6 µM (active); in assay [2] it was 19.3 µM (active); in assay [3] it was 30.6 µM (active); in [4] it was 27.3 µM (active); in [5], 54.9 µM (active).
Consider `Cc1c(C)c2c(c(C)c1OC(=O)CCC(=O)O)CC[C@@](C)(CCC[C@H](C)CCC[C@H](C)CCCC(C)C)O2`, for which the Potency result in [1], in [10], in assay [5], in [6], in assay [8] and in [9] was “inactive” throughout.
Consider `CC[C@H](c1ccc(O)cc1)[C@@H](CC)c1ccc(O)cc1`, for which the Potency entry in assay [1], in assay [10], in assay [5], in assay [6] and in assay [7] was “inactive” throughout.
For the compound `Oc1ccc2cc(SSc3ccc4cc(O)ccc4c3)ccc2c1`, the Potency result in assay [1], in assay [3], in assay [5], in assay [6], in assay [7] and in assay [8] was “inactive” throughout. Further, in assay [9], the Potency entry is “inactive”. Further, in assay [2], the Potency is 30.7 µM (active) and 48.6 µM (active).
For `O=c1[nH]sc2cc(Cl)ccc12`, the Potency entry in assay [1], in assay [10], in [4], in assay [6], in assay [7] and in [8] was “inactive” each time. For the same compound, the Potency result in assay [9] is “inactive”.
Regarding `CC(=O)N1CCN(c2ccc(OC[C@H]3CO[C@](Cn4ccnc4)(c4ccc(Cl)cc4Cl)O3)cc2)CC1`, the Potency in [1] was 61.1 µM (active); in assay [2], 13.7 µM (active); in [3] it was 30.6 µM (active); in [4] it was 30.6 µM (active). For the same compound, the Potency entry in assay [7] is “inactive”.
Take `CCN1/C(=C/C=C/c2sc3ccccc3[n+]2CC)Sc2ccccc21`: the Potency in assay [1] is 6.51 µM (active); in assay [2], 11.6 µM (active); in assay [6], 4.65 µM (active). Besides, the activity, negative = inhibition in [8] is -4.16% [at 10.5 µM] (inactive). In assay [9], the activation is -0.259% [at 11.8 µM] (inactive).

Source of the values: PubChem BioAssay (Tox21).
